# Hits are enriched below; roughly 2.9% of the tested compounds scored in any of these assays.
# rCAG binder – r(CAG) repeat RNA binding; TO-PRO-1 dye displacement fluorescence; inhibition, % at 3 µM; actives 1.3% (n = 370,000);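 active = inhibition above the plate cutoff, the mean of all test compounds on that plate plus 3 SD, cut at about 35% in these data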;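 note: 0% = DMSO alone and 100% = 100 µM mitoxantrone as full dye displacement; higher means more dye released from RNA so lower well fluorescence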
# PAFAH1B2 FP inh – inhibitors of human PAFAH1B2 | actives 1.2% (n = 340,000) | inhibition, % at 3.39 µM | P68402 | recombinant PAFAH1B2, FP-rhodamine activity probe, fluorescence polarization;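 active = inhibition above the mean of all tested compounds plus 3 SD, cut at about 24% in these data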;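 note: 0% = enzyme with DMSO and 100% = wells lacking PAFAH1B2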
# Target sequence (P68402 whole entry, looked up): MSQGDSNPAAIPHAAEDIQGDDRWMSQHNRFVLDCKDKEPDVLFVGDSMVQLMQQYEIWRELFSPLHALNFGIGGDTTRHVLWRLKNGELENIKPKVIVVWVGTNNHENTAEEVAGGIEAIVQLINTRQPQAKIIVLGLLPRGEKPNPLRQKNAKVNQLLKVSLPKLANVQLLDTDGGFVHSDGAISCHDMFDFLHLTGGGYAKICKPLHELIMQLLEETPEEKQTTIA
# PAFAH2 inh – inhibitors of human PAFAH2; recombinant PAFAH2, FP-rhodamine activity probe, fluorescence polarization; inhibition, % at 3.39 µM; actives 0.99% (n = 340,000); AID 492956;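 active = inhibition above the mean over all tested compounds plus 3 SD, cut at about 30% in these data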;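 note: inhibitors block probe labeling of enzyme so polarization drops; 0% = enzyme with DMSO and 100% = wells lacking PAFAH2 protein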
# EBNA-1 inhibitor – blocks EBNA-1 binding to DNA; actives 0.34% (n = 300,000); inhibition, % at 14.8 µM; EBNA-1 DNA binding, fluorescence polarization; in the data active = inhibition above about 28%
# PAFAH1B3 inh – PAFAH1B3 (human) inhibition; Q15102; recombinant PAFAH1B3, FP-rhodamine probe, fluorescence polarization; inhibition, % at 3.39 µM; actives 0.28% (n = 340,000); AID 492972;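 active = inhibition above the screen-wide average of all tested compounds plus 3 SD, cut at about 25% in these data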;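 note: 0% = enzyme with DMSO only and 100% = wells lacking PAFAH1B3 protein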
# ZTA DNA inh – ZTA (EBV) inhibition in EBNA-1 counter-screen; ZTA-DNA binding, fluorescence polarization; inhibition, % at 11 µM; actives 0.15% (n = 320,000); AID 2234; in the data active = inhibition above about 33%
# Target sequence (P03206 whole entry, looked up): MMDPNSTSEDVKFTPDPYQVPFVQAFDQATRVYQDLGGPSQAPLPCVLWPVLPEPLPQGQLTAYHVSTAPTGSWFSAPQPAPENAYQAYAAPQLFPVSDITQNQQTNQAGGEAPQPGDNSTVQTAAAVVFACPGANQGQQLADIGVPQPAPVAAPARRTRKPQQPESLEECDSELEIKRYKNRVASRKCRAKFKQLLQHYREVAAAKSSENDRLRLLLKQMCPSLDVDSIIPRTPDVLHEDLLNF
# rCAG bind conf – r(CAG) RNA repeat binding, confirmation; actives 70% (n = 4,300); shares compounds with rCAG binder; inhibition, % at 3 µM; AID 652065; TO-PRO-1 dye displacement fluorescence;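 active = inhibition above a per-plate cutoff, the mean inhibition of sample wells plus 3 SD, cut at about 35% in these data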;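 note: loss of TO-PRO-1 fluorescence as compound displaces dye from 1x1 AA loop RNA; 0% = DMSO only wells and 100% = 100 µM mitoxantrone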
# DNA CAG counter – counter-screen for rCAG RNA binders: DNA CAG dye complex inhibitors. AID 652068. d(CAG) DNA oligo TO-PRO-1 dye displacement, fluorescence. actives 94% (n = 4,300). inhibition, % at 3 µM. shares compounds with rCAG binder;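 active = inhibition above its plate's cutoff, the mean test-well inhibition plus 3 SD, cut at about 4.8% in these data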;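 note: 0% = DNA dye mix with DMSO and 100% = 100 µM mitoxantrone; hits displace the dye from DNA and so lower well fluorescence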
# DNA CAG DR – DNA CAG dye complex inhibition, dose response counter-screen | AID 686960 | actives 20% (n = 250) | shares compounds with rCAG binder | DNA CAG/GTC duplex TO-PRO-1 dye displacement fluorescence | IC50, µM; in the data active = IC50 below about 10 µM
# Starred values were filed as active, the others as inactive; . = not tested or not shown.
SMILES,rCAG binder,PAFAH1B2 FP inh,PAFAH2 inh,EBNA-1 inhibitor,PAFAH1B3 inh,ZTA DNA inh,rCAG bind conf,DNA CAG counter,others
CCCc1cc(=O)[nH]c(Nc2ccc(Cl)cc2)n1,41*,6,4,-3,9,5,9,10*,
CC(Sc1nc(N)cc(=O)[nH]1)C(=O)Nc1sc2c(c1C#N)CCCC2 (stereo not drawn),15,10,2,0,-3,7,.,.,
N#CCC(=O)Nc1sc2c(c1C(N)=O)CCCC2,35*,0,-4,-7,3,13,3,4.5*,
COC(=O)[C@]12C[C@H](CC(=O)NCC3CCCCC3)C(=O)N(Cc3ccco3)C1=C[C@H](C(C)(C)C)O[C@@H]2C,-1,.,.,.,.,.,.,.,
COc1ccc(Cl)cc1NS(=O)(=O)c1cccc(C(=O)NC2CCN(Cc3ccccc3)CC2)c1,22,-3,1,.,-1,.,.,.,
O=C(COC(=O)c1cccc(S(=O)(=O)N2CCc3ccccc3C2)c1)NCc1ccco1,3,10,-1,4,1,-10,.,.,
COc1cc(-c2c(C#N)c(N)nc3c2c(C)nn3-c2ccc(C)c(C)c2)cc(OC)c1OC,6,-2,-5,-17,-5,16,.,.,
COc1cc(/C=C2\SC(=O)N(Cc3ccc(F)cc3)C2=O)cc([N+](=O)[O-])c1O,8,5,29,.,5,.,.,.,
COc1ccc(-c2cc(=O)oc3cc(OC(C)C(=O)NC(Cc4c[nH]c5ccc(O)cc45)C(=O)O)ccc23)cc1 (stereo not drawn),44*,5,3,3,1,2,43*,13*,
O=C(CCc1ccccc1)N[C@H]1/C(=N/O)CCC[C@]12C(=O)N(Cc1ccccc1)c1ccccc12,7,.,.,.,.,.,.,.,
Cc1onc(-c2ccccc2Cl)c1C(=O)Nc1nnc(-c2cccc([N+](=O)[O-])c2)s1,42*,6,8,-1,-4,19,34,7.4*,
COC(=O)[C@H](C(C)C)N(Cc1cn(Cc2ccc(C)cc2)nn1)S(=O)(=O)c1ccccc1Br,-1,.,.,.,.,.,.,.,
CN(C)CC(=O)N[C@@H]1C[C@@H]2O[C@@H](CO)CC[C@@H]2O[C@@H]1CCc1ccc(C2=CCCCC2)cc1,-2,.,.,.,.,.,.,.,
CCOC(=O)CC1=NN(c2ccccc2)C(=O)/C1=C\c1ccc(OC)cc1OC,65*,2,-2,-4,-8,2,10,5.3*,
O=C(O)[C@H](Cc1ccccc1)N1C(=O)c2c(Cl)c(Cl)c(Cl)c(Cl)c2C1=O,50*,-4,22,5,-6,-10,63*,28*,
O=C(O)c1ccc(/C=N/NC(=O)c2cc(-c3ccc4c5c(cccc35)CC4)n[nH]2)cc1,81*,-17,-31,-3,-26,18,80*,49*,
Nc1nc2c(ncn2[C@@H]2O[C@H](C(=O)NCC(F)(F)F)[C@@H](O)[C@H]2O)c(=O)[nH]1,1,.,.,.,.,.,.,.,
CC(=O)Nc1ccc(S(=O)(=O)Nc2nc3ccccc3nc2Nc2ccccc2)cc1,47*,9,9,0,6,-32,40*,9.6*,
C=CCN1C(=O)/C(=C/c2ccc(OCC(=O)O)cc2)S/C1=N/c1nccs1,56*,2,-2,8,10,-7,57*,17*,
Cc1ccc(S(=O)(=O)Nc2nc(C)c(C(=O)Nc3ccccc3)s2)cc1,36*,5,3,-9,7,0,19,2,
Clc1cccc(Cc2c(-c3cccc(Br)c3)nc3ccc(Cl)cn23)c1,45*,.,.,.,.,.,26,9.9*,
Cc1cc(C(=O)CN2c3cccc4cccc(c34)S2(=O)=O)c(C)n1C,38*,3,6,.,-1,-17,12,8.6*,
C=CCSc1nnc(-c2ccccc2NC(=O)CC)c(=O)[nH]1,51*,1,3,11,2,13,5,2,
COc1ccc(CCC(=O)NC(C)C)cc1,-1,-1,-2,4,1,6,.,.,
CCN1CCN(c2ccc(N3CCN(C(=O)c4ccc(Br)o4)CC3)nn2)CC1,-5,4,5,-10,-8,-28,.,.,
SMILES,rCAG binder,PAFAH1B2 FP inh,PAFAH2 inh,EBNA-1 inhibitor,PAFAH1B3 inh,ZTA DNA inh,rCAG bind conf,DNA CAG counter,others
O=C(Nc1ccc(F)cc1)Nc1nnc(Cc2ccccc2)s1,42*,1,-2,9,1,-2,14,15*,
O=C(CN1C(=O)S/C(=C\C=C\c2ccccc2)C1=O)Nc1ccc(C(=O)O)cc1,54*,-1,-11,0,-1,23,46*,18*,
Cc1ccc(-n2c(SCC(=O)NNC(=S)Nc3ccccc3)nc3ccccc3c2=O)cc1,55*,10,11,-3,10,-17,42*,18*,
C[C@@H]1/C=C/CC(=O)N[C@H](c2ccccc2)[C@H](C)/C=C/CC(=O)N[C@@H]1c1ccccc1,2,.,.,.,.,.,.,.,
O=C(Nc1ccc(C(=O)O)cc1)/C(=C\C=C\c1ccccc1)NC(=O)c1ccc(Br)cc1,72*,-1,-1,4,4,9,66*,32*,
Cc1cc(S(=O)(=O)Nc2nc(CN3CCOCC3)nc3sc4c(c23)CCC4)ccc1F,54*,1,2,.,6,.,49*,14*,
Cc1ccc(-n2c(SCC(=O)Nc3ccc4cn[nH]c4c3)nnc2-c2ccccc2)cc1,6,.,.,.,.,.,.,.,
O=C(Nc1ncc(S(=O)(=O)c2ccc([N+](=O)[O-])cc2)s1)c1cccc2ccccc12,12,-3,1,1,1,5,.,.,
Cc1nnc(SC(C(=O)Nc2ccc(Cl)c([N+](=O)[O-])c2)c2ccccc2)[nH]c1=O (stereo not drawn),61*,4,6,8,-1,-9,40*,12*,
CC(C)C[C@H]1COc2cc(Br)ccc2S(=O)(=O)N1Cc1cn(CCC2OCCO2)nn1,1,.,.,.,.,.,.,.,
Cc1ccc(C2C(/C=C3/SC(=S)NC3=O)=C(c3cccs3)Oc3ccccc32)cc1 (stereo not drawn),80*,5,21,7,8,-7,83*,51*,
CC(C)CN1C[C@@H]2CSCCS(=O)(=O)N2C1=O,3,.,.,.,.,.,.,.,
COc1cccc(NC(=O)n2ccc3ccc(-c4ccc5cc[nH]c5c4)cc32)c1,22,.,.,.,.,.,.,.,
CC(C)c1[nH]nc2c1C(c1ccc(F)cc1)NC2=O (stereo not drawn),0,.,.,.,.,.,.,.,
COC(=O)[C@]12C[C@H](CC(=O)NCCc3ccccc3OC)C(=O)N(Cc3ccc4c(c3)OCO4)C1=C[C@H](C(C)C)O[C@@H]2C1CC1,7,.,.,.,.,.,.,.,
COc1ccc(C(CNC(=O)c2oc3c(Cl)cccc3c2C)N2CCCC2)cc1 (stereo not drawn),-4,-1,2,-9,9,8,.,.,
